Laboratory results: PubChem BioAssay (NCI)
This is part of a sample that, as a whole, favours compounds with a hit. Of some 79,000 tested, about 15% had one in any assay. The source made the active and inactive calls. No stated cut-off is given here; in the data, active means growth inhibition above about 70%; inactive means the rest.

Experiments:
[1] = NCI Yeast Anticancer Drug Screen. Data for the mlh1 rad18 strain (AID 175); details: S. cerevisiae mlh1 rad18 strain growth inhibition, stronger effect = higher value
How it was run: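 Genetically defined yeast (DNA repair-deficient) exposed to compounds; growth inhibition determined relative to vehicle.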

[2] = NCI Yeast Anticancer Drug Screen. Data for the rad18 strain (AID 177); details: S. cerevisiae rad18 mutant growth inhibition, stronger effect = higher value
How it was run: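 Vehicle-treated cultures served as the baseline for scoring compound-induced growth inhibition in DNA-repair-mutant yeast.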

[3] = NCI Yeast Anticancer Drug Screen. Data for the rad52 strain (AID 147);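 further: 0% = growth of vehicle-treated control cultures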; details: S. cerevisiae rad52 mutant growth inhibition, stronger effect = higher value
How it was run: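 The repair-mutant yeast strain was incubated with compounds, then growth was read and inhibition derived relative to vehicle.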

[4] = NCI Yeast Anticancer Drug Screen. Data for the wt1 strain (AID 149);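 further: 0% = growth of vehicle-treated wt1 cultures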; details: S. cerevisiae wt1 strain (SPY 50644) growth inhibition, stronger effect = higher value
How it was run: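 Measured: growth of wt1 yeast under compound versus vehicle treatment, reported as inhibition.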

[5] = NCI Yeast Anticancer Drug Screen. Data for the rad50EPP+ strain (AID 151);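 further: 0% = growth of vehicle-treated control cultures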; details: S. cerevisiae rad50 mutant strain, stronger effect = higher value
How it was run: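 Vehicle-normalised growth inhibition; rad50EPP+ yeast strain, altered in DNA damage repair, compound-treated.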

[6] = NCI Yeast Anticancer Drug Screen. Data for the rad50 strain (AID 155);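 further: 0% = growth of vehicle-only cultures of the same strain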; details: S. cerevisiae rad50 strain growth inhibition, stronger effect = higher value
How it was run: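 Growth of the mutant yeast was measured after compound exposure and referenced to vehicle-treated cultures.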

[7] = NCI Yeast Anticancer Drug Screen. Data for the mec2-1 strain (AID 157); details: S. cerevisiae mec2-1 strain, stronger effect = higher value
How it was run: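 Mutant yeast (mec2-1) grown with compound; growth inhibition relative to vehicle control reported.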

[8] = NCI Yeast Anticancer Drug Screen. Data for the rad14 strain (AID 159);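 further: 0% = growth of vehicle-treated control cultures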; details: S. cerevisiae rad14 strain growth inhibition, stronger effect = higher value
How it was run: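 Here, inhibition of yeast growth was measured after compound exposure, using a strain with a genetic defect in DNA damage repair and vehicle-treated cultures as the reference.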

[9] = NCI Yeast Anticancer Drug Screen. Data for the CLN2oe strain (AID 163);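 further: 0% = growth of vehicle-only control cultures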; details: S. cerevisiae CLN2oe strain, stronger effect = higher value
How it was run: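 Compounds are applied to yeast harbouring a defined cell-cycle control change; reduced growth compared with vehicle-treated controls gives the value.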

[10] = NCI Yeast Anticancer Drug Screen. Data for the cln2 rad14 strain (AID 165);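 further: 0% = growth equal to vehicle treated cultures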; details: S. cerevisiae cln2 rad14 strain, stronger effect = higher value
How it was run: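 Readout is yeast growth inhibition versus vehicle-treated controls, using a strain with cln2 and rad14 alterations exposed to compound.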

[11] = NCI Yeast Anticancer Drug Screen. Data for the bub3 strain (AID 167); details: S. cerevisiae bub3 mutant strain, stronger effect = higher value
How it was run: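 Whole-cell yeast assay. The mutant strain was incubated with compounds, and growth inhibition was determined by comparison with vehicle-treated cells.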

[12] = NCI Yeast Anticancer Drug Screen. Data for the wt2 strain (AID 169);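 further: 0% = growth of vehicle-treated yeast cultures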; details: S. cerevisiae wt2 strain growth inhibition, stronger effect = higher value
How it was run: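 Against vehicle-treated controls, the growth of yeast exposed to each compound was compared, and the inhibition was recorded.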

[13] = NCI Yeast Anticancer Drug Screen. Data for the mlh1 strain (AID 171);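 further: 0% = growth of vehicle-treated control cultures of the same strain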; details: S. cerevisiae mlh1 strain growth inhibition, stronger effect = higher value
How it was run: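 Measured: yeast growth. Reference: vehicle-treated controls. Organism: strain with a defined alteration affecting DNA damage repair or cell cycle control, treated with compound.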

[14] = NCI Yeast Anticancer Drug Screen. Data for the sgs1 strain (AID 173);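 further: 0% = growth of vehicle-only control cultures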; details: S. cerevisiae sgs1 mutant, stronger effect = higher value
How it was run: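 Each compound was added to cultures of the altered yeast strain. Growth was recorded, and inhibition was derived by comparison with vehicle controls.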

[15] = NCI Yeast Anticancer Drug Screen. Data for the sgs1 mgt1 strain (AID 161);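 further: 0% = growth of cultures given vehicle only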; details: S. cerevisiae sgs1 mgt1 strain, stronger effect = higher value
How it was run: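 Growth of a repair-deficient yeast mutant was monitored after compound treatment and expressed as inhibition relative to vehicle-treated cultures.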

[16] = at 5.0 µM (retest, dose inferred, filed as 0.5)
[17] = at 50.0 µM (retest, dose inferred, filed as 5.0)

Measured: growth inhibition

CCCCOc1ccc2nc(C)cc(N=[N+]=[N-])c2c1
active: [1]; [17] 93% | [1]; at 50.0 µM 74.2% | [2]; at 100.0 µM 96%
inactive: [1]; [16] 8% | [2]; at 1.2 µM 16% | [2]; at 3.7 µM 19% | [2]; at 11.0 µM 23% | [2]; at 33.0 µM 51%

CNC(=O)OCc1c2ccncc2c(C)c2c1[nH]c1ccccc12
active: [3]; at 3.7 µM 82% | [3]; at 11.0 µM 88% | [3]; at 33.0 µM 90% | [3]; at 100.0 µM 88% | [6]; at 3.7 µM 72% | [6]; at 11.0 µM 82% | [6]; at 33.0 µM 86% | [6]; [17] 75% | [6]; at 100.0 µM 82% | [7]; at 11.0 µM 84% | [7]; at 33.0 µM 90% | [7]; [17] 89% | [7]; at 50.0 µM 73.8% | [7]; at 100.0 µM 87% | [8]; at 3.7 µM 80% | [8]; at 11.0 µM 89% | [8]; at 33.0 µM 92% | [8]; at 100.0 µM 89% | [10]; [17] 84% | [10]; at 50.0 µM 83.2% | [14]; at 3.7 µM 76% | [14]; at 11.0 µM 84% | [14]; at 33.0 µM 85% | [14]; at 100.0 µM 84% | [1]; [17] 71% | [1]; at 50.0 µM 82.8% | [2]; at 1.2 µM 89% | [2]; at 3.7 µM 93% | [2]; at 11.0 µM 93% | [2]; at 33.0 µM 91% | [2]; at 100.0 µM 87%
inactive: [3]; at 1.2 µM 59% | [4]; at 1.2 µM 2% | [4]; at 3.7 µM 6% | [4]; at 11.0 µM 6% | [4]; at 33.0 µM 21% | [4]; at 100.0 µM 56% | [5]; at 1.2 µM 1% | [5]; at 3.7 µM 17% | [5]; at 11.0 µM 14% | [5]; at 33.0 µM 31% | [5]; at 100.0 µM 45% | [6]; at 1.2 µM 33% | [6]; [16] 61% | [6]; at 50.0 µM 56.4% | [7]; at 1.2 µM 13% | [7]; at 3.7 µM 60% | [7]; [16] 56% | [8]; at 1.2 µM 23% | [9]; at 1.2 µM 6% | [9]; at 3.7 µM 19% | [9]; at 11.0 µM 21% | [9]; at 33.0 µM 34% | [9]; at 100.0 µM 57% | [10]; [16] 44% | [11]; at 1.2 µM -41% | [11]; at 3.7 µM -56% | [11]; [16] -12% | [11]; at 11.0 µM -27% | [11]; at 33.0 µM 0% | [11]; [17] -48% | [11]; at 50.0 µM -12.1% | [11]; at 100.0 µM 39% | [12]; at 1.2 µM -17% | [12]; at 3.7 µM -21% | [12]; at 11.0 µM -9% | [12]; at 33.0 µM -1% | [12]; at 100.0 µM 42% | [13]; at 1.2 µM 6% | [13]; at 3.7 µM 20% | [13]; at 11.0 µM 26% | [13]; at 33.0 µM 38% | [13]; at 100.0 µM 66% | [14]; at 1.2 µM 67% | [1]; [16] 33%

CC1(C)CC(=O)C(/C=N/c2nc(-c3ccc(Br)cc3)cs2)=C(O)C1
active: [3]; at 33.0 µM 95% | [3]; at 100.0 µM 97% | [4]; at 33.0 µM 91% | [5]; at 33.0 µM 95% | [5]; at 100.0 µM 98% | [6]; at 33.0 µM 94% | [6]; [17] 96% | [6]; at 50.0 µM 99% | [6]; at 100.0 µM 97% | [7]; at 33.0 µM 96% | [7]; [17] 97% | [7]; at 50.0 µM 97.5% | [7]; at 100.0 µM 98% | [8]; at 33.0 µM 95% | [8]; at 100.0 µM 98% | [15]; [17] 98% | [15]; at 50.0 µM 99.2% | [9]; at 33.0 µM 93% | [9]; at 100.0 µM 97% | [10]; [17] 97% | [10]; at 50.0 µM 98.3% | [11]; at 33.0 µM 96% | [11]; [17] 98% | [11]; at 50.0 µM 98.8% | [11]; at 100.0 µM 98% | [12]; at 33.0 µM 93% | [12]; at 100.0 µM 98% | [13]; at 33.0 µM 96% | [13]; at 100.0 µM 98% | [14]; at 33.0 µM 97% | [14]; at 100.0 µM 98% | [1]; [17] 99% | [1]; at 50.0 µM 98.8% | [2]; at 33.0 µM 96% | [2]; at 100.0 µM 97%
inactive: [3]; at 1.2 µM 11% | [3]; at 3.7 µM 20% | [3]; at 11.0 µM 53% | [4]; at 1.2 µM 1% | [4]; at 3.7 µM 4% | [4]; at 11.0 µM 17% | [4]; at 100.0 µM 60% | [5]; at 1.2 µM 5% | [5]; at 3.7 µM 17% | [5]; at 11.0 µM 51% | [6]; at 1.2 µM 3% | [6]; at 3.7 µM 32% | [6]; [16] -4% | [6]; at 11.0 µM 48% | [7]; at 1.2 µM 7% | [7]; at 3.7 µM 11% | [7]; [16] -10% | [7]; at 11.0 µM 35% | [8]; at 1.2 µM 6% | [8]; at 3.7 µM 6% | [8]; at 11.0 µM 36% | [15]; [16] -8% | [9]; at 1.2 µM 1% | [9]; at 3.7 µM 7% | [9]; at 11.0 µM 31% | [10]; [16] 65% | [11]; at 1.2 µM 3% | [11]; at 3.7 µM 3% | [11]; [16] -22% | [11]; at 11.0 µM 24% | [12]; at 1.2 µM 0% | [12]; at 3.7 µM 3% | [12]; at 11.0 µM 29% | [13]; at 1.2 µM 3% | [13]; at 3.7 µM 5% | [13]; at 11.0 µM 30% | [14]; at 1.2 µM 10% | [14]; at 3.7 µM 15% | [14]; at 11.0 µM 49% | [1]; [16] 0% | [2]; at 1.2 µM 2% | [2]; at 3.7 µM 5% | [2]; at 11.0 µM 37%
